# Hit rate of the full screen: of about 340,000 compounds, about 700 (0.21%) were called active. What follows is part of a selection rich in actives, with near analogues and random picks from the rest. Unmarked numbers belong to inactive results. No stated cut-off is given here; in the data, active means inhibition above about 22% (passing the limit was not always enough); inactive means the rest.
# Molecular target: Mu-type opioid receptor (Homo sapiens) + Delta-type opioid receptor (Homo sapiens) (UniProt P35372+P41143)
# Sequence (P35372 whole entry, looked up): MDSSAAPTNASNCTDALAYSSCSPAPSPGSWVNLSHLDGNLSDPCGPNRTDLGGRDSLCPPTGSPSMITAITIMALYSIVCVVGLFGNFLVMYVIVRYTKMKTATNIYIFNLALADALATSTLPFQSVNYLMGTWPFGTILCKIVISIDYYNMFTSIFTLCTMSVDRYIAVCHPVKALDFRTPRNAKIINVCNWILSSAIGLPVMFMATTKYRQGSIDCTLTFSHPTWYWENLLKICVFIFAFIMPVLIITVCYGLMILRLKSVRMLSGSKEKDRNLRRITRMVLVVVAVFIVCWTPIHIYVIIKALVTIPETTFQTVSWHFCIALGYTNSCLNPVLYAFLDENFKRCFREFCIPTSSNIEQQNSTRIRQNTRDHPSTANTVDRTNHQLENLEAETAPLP
# Sequence (P41143 whole entry, looked up): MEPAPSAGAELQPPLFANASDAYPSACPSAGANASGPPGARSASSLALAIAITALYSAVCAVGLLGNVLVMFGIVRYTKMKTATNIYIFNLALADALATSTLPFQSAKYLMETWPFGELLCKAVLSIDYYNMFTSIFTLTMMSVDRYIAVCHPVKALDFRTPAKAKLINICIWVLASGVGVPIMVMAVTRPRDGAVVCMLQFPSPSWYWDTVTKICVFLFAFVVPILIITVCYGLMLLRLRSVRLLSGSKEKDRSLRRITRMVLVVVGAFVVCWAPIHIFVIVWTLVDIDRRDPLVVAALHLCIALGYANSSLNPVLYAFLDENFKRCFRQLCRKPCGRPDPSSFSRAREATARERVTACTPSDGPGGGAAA
# Experiment: inverse agonists of MOR-DOR heterodimerization, primary screen, cell-based, luminescence (AID 504357);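 further: 0% = cells with DMSO and 100% = wells without cells with DMSO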
# Details: cell-based MOR-DOR heterodimer luminescence, inverse agonism; at 9.3 µM; stronger effect = higher value
row,Structure (SMILES),inhibition
1,CC/C(=N\NC(=O)c1ccccc1O)c1c(O)n(Cc2ccccc2)c(=O)[nH]c1=O,9.92%
2,CCC(=O)OC(Cc1ccccc1)(c1ccccc1)C(C)CN(C)C (stereo not given),8.03%
3,CCOC(=O)c1c(N)n(Cc2ccccc2)c2nc3ccccc3nc12,37% (active)
4,Clc1ccc2nc3c(c(-c4ccccc4)c2c1)CNCC3,8.41%
5,O=C(OCCN1CCOCC1)C1(c2ccccc2)CCCC1,1.05%
6,CC(=NCc1ccc2c(c1)OCO2)c1c(O)[nH]c(=O)[nH]c1=O,-10.5%
7,CN(C)S(=O)(=O)c1cc(C(=O)N2CCC(C(=O)O)(c3ccccc3)CC2)ccc1Cl,19.2%
8,CC(C)(C)c1ccc(OC(=O)N2CCCCC2)cc1,-27.7%
9,Cc1nn(-c2ccccc2)c(C)c1NC(=O)COC(=O)Cc1ccccc1,21%
10,CCC(=O)CC(c1ccc([N+](=O)[O-])cc1)c1c(O)c2ccccc2oc1=O (stereo not given),14.4%
11,CN(C)CC1CCCCC1=O (stereo not given),10.9%
12,O=C(NC(c1ccc(Cl)cc1)P(=O)(Oc1ccccc1)Oc1ccccc1)OCc1ccccc1 (stereo not given),-3.43%
13,CNCC(O)c1cc(F)c(OCc2ccccc2)c(OCc2ccccc2)c1F (stereo not given),-9.33%
14,CCOC(=O)c1c(N)n(CCN2CCOCC2)c2nc3ccccc3nc12,30.9% (active)
15,CCc1nnc(NS(=O)(=O)c2ccc(N=Cc3c(O)n(-c4ccccc4)c(=O)[nH]c3=O)cc2)s1,14.4%
16,COc1cc(Cn2c(N)c(C(=O)NCc3ccco3)c3nc4ccccc4nc32)cc(OC)c1OC,1.03%
17,CC(C)Nc1nc(Cl)nc(NC(C)C)n1,6.88%
18,COC(=O)C1=C(c2ccc(F)cc2OCc2ccccc2)C[C@@H]2CC[C@H]1N2C(=O)NCc1ccc2[nH]ccc2c1,-2.75%
19,CC(=O)OC1C2(CC3N4C(=O)C5(CO)SSC4(CC31O)C(=O)N5C)OC(C)C(C)(C)C2=O (stereo not given),102% (active)
20,CC1=CC(=Cc2sc3ccccc3[n+]2C)C=C(C)O1,17.5% (active)

# Source: PubChem BioAssay AID504357 (The Scripps Research Institute Molecular Screening Center, 2011)
